# Most compounds without a hit are left out; they make up all but 1.4% or so of the library.
# IDE inh: human IDE inhibitors in live cells, primary screen, fluorescence polarization, HEK cells, FAbetaB substrate; FAbetaB cleavage; 0.41% of 320,000 active; inhibition, % at 5.59 µM;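 active = percent inhibition above the average of all tested compounds plus 3 SD, set per screening campaign, cut at about 16% in these data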;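 note: IDE supplied by intact live HEK cells; FP after avidin binding of uncleaved biotin substrate so inhibition keeps polarization high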
# CRFBP-R2 agonist: agonists of CRF-BP/CRF-R2 complex, primary screen, cell-based, HEK293, calcium dye fluorescence, uHTS. CRF-binding protein / CRF receptor 2 complex (human). calcium dye fluorescence (FLIPR); percent of saturating CRF peptide response. activation, % at 13.2 µM. 0.46% of 350,000 active. AID 588473, 2011;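 active = activation of at least 50%, plus an integration ratio under a set limit after plate pattern correction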
# HNF4A DNA FP: change in binding of human HNF4A to DNA, primary screen, biochemical, fluorescence polarization, FITC-DNA | Hepatocyte nuclear factor 4-alpha (Homo sapiens), P41235 | 0.3% of 360,000 active | activity change, % at 10 µM | 1 h | AID 1224865, 2016; in the data active = activity change above about 30%, passing the limit was not always enough
# Target sequence (P41235 whole entry, looked up): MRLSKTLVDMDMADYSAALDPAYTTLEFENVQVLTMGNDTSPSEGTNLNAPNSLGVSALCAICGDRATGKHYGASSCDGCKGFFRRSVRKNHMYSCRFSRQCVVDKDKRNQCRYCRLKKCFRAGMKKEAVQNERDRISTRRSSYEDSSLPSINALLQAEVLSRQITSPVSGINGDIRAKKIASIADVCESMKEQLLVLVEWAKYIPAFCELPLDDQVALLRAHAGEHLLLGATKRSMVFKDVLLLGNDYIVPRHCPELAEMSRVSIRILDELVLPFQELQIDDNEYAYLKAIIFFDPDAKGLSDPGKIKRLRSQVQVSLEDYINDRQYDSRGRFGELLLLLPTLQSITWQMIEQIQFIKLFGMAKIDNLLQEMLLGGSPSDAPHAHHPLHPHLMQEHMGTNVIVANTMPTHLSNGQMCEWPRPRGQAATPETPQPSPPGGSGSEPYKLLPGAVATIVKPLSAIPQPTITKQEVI
# TPT1 inh: Candida albicans TPT1 enzyme inhibitors, primary screen, biochemical, fluorescence polarization; tRNA 2'-phosphotransferase TPT1 (Candida albicans SC5314); recombinant caTPT1, FP RNA substrate dephosphorylation; inhibition, % at 5 µM; 0.81% of 300,000 active;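 active = inhibition above the mean of all tested compounds plus 3 SD, set per screening campaign, cut at about 24% in these data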
# IDE act: human IDE activators in live cells, primary screen, fluorescence polarization, HEK cells, FAbeta-B substrate; activation, % at 5.96 µM; FAbeta-B cleavage; 0% vehicle, 100% cell-free pure enzyme wells; 0.073% of 340,000 active; AID 493087, 2011;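 active = activation above the mean of all tested compounds plus 3 SD, set per screening campaign, cut at about 17% in these data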
# TPT1 inh confirm: Candida albicans TPT1 inhibitors, confirmation, biochemical, fluorescence polarization, triplicate | recombinant caTPT1, RNase T1 coupled | inhibition, % at 5 µM | AID 2149, 2009 | 74% of 2,400 active | shares compounds with TPT1 inh;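 active = inhibition above the primary screen limit, the mean inhibition of all tested compounds plus 3 SD, cut at about 25% in these data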
# RNase T1 counter: RNase T1 inhibitors, counter-screen for TPT1 inhibitor project, biochemical, fluorescence polarization. RNase T1 cleavage, 1536-well. 83% of 2,400 active. inhibition, % at 5 µM. shares compounds with TPT1 inh;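 active = inhibition above the solvent-only control well mean plus 3 SD, limit set per screening run, cut at about 23% in these data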;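 note: inhibitors block cleavage so intact labeled substrate keeps polarization high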
# Target sequence (P00651 whole entry, looked up): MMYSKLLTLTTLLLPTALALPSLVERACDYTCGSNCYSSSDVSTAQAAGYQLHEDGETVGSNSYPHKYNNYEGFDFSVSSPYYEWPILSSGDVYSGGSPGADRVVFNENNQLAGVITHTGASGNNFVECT
# IDE cell inh cf: human IDE inhibitors in live cells, confirmation, fluorescence polarization, HEK cells, FAbetaB substrate; shares compounds with IDE inh; inhibition, % at 5.59 µM; FAbetaB cleavage; 51% of 1,200 active;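 active = mean inhibition across triplicate wells above the cutoff set by the earlier primary insulin-degrading enzyme screen, cut at about 16% in these data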
# HEK cytotox: cytotoxicity in HEK cells, cytotoxicity control for IDE inhibitor project, cell-based, luminescence. 28% of 1,200 active. inhibition, % at 5.59 µM. shares compounds with IDE inh. HEK293 cytotoxicity, ATP luminescence; in the data active = inhibition above about 22%
# Hits are given with their value; . = inactive; / = not tested or not shown.
SMILES,IDE inh,CRFBP-R2 agonist,HNF4A DNA FP,TPT1 inh,IDE act,TPT1 inh confirm,RNase T1 counter,IDE cell inh cf,HEK cytotox
Cc1nc2c(C#N)cnn2c2c1CCN2CC1CCCO1 (configuration not stated),.,.,.,.,.,/,/,/,/
COc1ccc2nc(NN=C(C)c3ccccn3)cc(C)c2c1,/,.,.,/,.,/,/,/,/
O=C(N/N=C/c1c(O)ccc2ccccc12)c1ccc(Br)o1,99,101,.,39,.,51,56,142,102
CCOc1cc(/C=C/C(=O)c2ccc(OC)c(CN3CCOCC3)c2)cc(Br)c1O,94,58,.,55,.,81,86,150,22
Cn1nccc1C(=O)N/N=C/c1c(O)ccc2ccccc12,16,.,.,37,.,44,49,22,111
COc1ccc(-c2nc(SCC(=O)Nc3nccs3)c(-c3ccc(Cl)cc3)[nH]2)cc1,.,.,.,.,.,/,/,/,/
CN1Cc2sc(NC(=S)NC(=O)c3ccccc3)c(C#N)c2CC1(C)C,58,93,/,97,/,85,90,.,.
O=Cc1cc(-c2ccccc2)[nH]c1-c1ccccc1,.,.,.,.,.,/,/,/,/
CN1CCS/C1=C/C=C1/SC(=S)N(Cc2ccccc2)C1=O,105,.,.,171,.,169,157,82,.
COc1cccc(NC(=O)Nc2cc(C)on2)c1,.,.,.,.,.,/,/,/,/
CSCCC(NS(=O)(=O)Cc1ccccc1)C(=O)NNc1ccccc1 (configuration not stated),/,/,.,/,/,/,/,/,/
CCN1CCN(Cc2c(O)ccc3c(=O)c(-c4ccccc4OC)coc23)CC1,.,.,.,.,.,/,/,/,/
CN(c1ccccc1)c1cc(Br)nc(Br)c1,.,.,.,.,.,/,/,/,/
CC(C)/C=C1\CC/C(=C\c2ccc(N(C)C)cc2)C1=O,68,166,.,121,.,121,118,144,.
COc1ccc(N=Cc2c(O)ccc3ccccc23)cc1,.,.,72,112,.,90,110,/,/
COc1cccc(NC(=O)CN(C)C(=O)c2cc(CN3C(=O)c4ccccc4C3=O)ccc2OC)c1,/,.,.,/,.,/,/,/,/
O=C(NN1C(=O)/C(=C/c2ccc(O)cc2)SC1=S)c1cccc(O)c1,144,.,107,71,.,67,72,104,.
O=C(CSc1ccc(-c2ccc(-n3cccn3)cc2)nn1)Nc1ccccc1F,.,.,.,.,.,/,/,/,/
CC(=O)Nc1ccc(N=Cc2c(O)ccc3ccccc23)cc1,.,.,77,46,.,46,79,/,/
O=C(Cc1n[nH]c(=O)c2ccccc12)OCC(=O)c1ccccc1,.,.,.,/,.,/,/,/,/
Oc1[nH]c(=S)sc1C=C1N=c2ccccc2=N1,.,.,.,.,/,/,/,/,/
COc1cc(/C=C(\C#N)c2nc3ccccc3[nH]2)cc(OC)c1O,92,164,.,137,.,133,124,26,.
C(=C\c1ccccc1)/CN1CCN(C(c2cccs2)c2nnnn2-c2ccc3c(c2)OCCO3)CC1 (configuration not stated),/,/,.,/,/,/,/,/,/
Cc1ccc(SCC(=O)Nc2ccc(N3CCOCC3)cc2)cc1C,.,.,.,/,.,/,/,/,/
CC(O)CC(=O)OC[C@]12CC[C@H]3[C@@](C)(CC[C@H]4C(C)(C)CCC[C@]34C)[C@@H]1CC(C1=CC(=O)OC1O)O2 (some centres not stated),/,/,.,/,/,/,/,/,/
SMILES,IDE inh,CRFBP-R2 agonist,HNF4A DNA FP,TPT1 inh,IDE act,TPT1 inh confirm,RNase T1 counter,IDE cell inh cf,HEK cytotox
COc1cc(/C=C(\C#N)c2nc3ccccc3n2C)cc(OC)c1O,166,52,.,83,.,101,101,26,.
O=C1NC[C@@H](CCCCN2CCN(CCc3ccccc3)C(=O)C2=O)N(Cc2ccccc2)C1=O,/,/,.,/,/,/,/,/,/
Oc1cccc(Nc2nc(O)c(/C=C3\C=Nc4ccccc43)s2)c1,.,.,.,77.2,.,129.6,129.7,/,/
COc1cc(/C=C2/CCC/C(=C\c3cc(O)c(OC)c(Cl)c3)C2=O)cc(Cl)c1O,23,.,.,36,.,.,23,24,87
CCN(CC)c1ccc(/C=C/C(=O)C2C(=O)C=C(C)OC2=O)cc1 (configuration not stated),64,377,.,48,.,33,40,95,.
C[C@@H]1CN([C@@H](C)CO)S(=O)(=O)c2ccc(Br)cc2O[C@H]1CN(C)C(=O)Cc1cccnc1,/,.,.,/,/,/,/,/,/
Cc1ccc(C(=O)N/N=C/c2c(O)ccc3ccccc23)cn1,64,.,45,84,.,93,96,105,96
CCS(=O)(=O)c1nn2c(N)c(/C=C3/C=CC(=O)C(OC)=C3)c(=O)nc2s1,24,.,.,35,.,86,92,157,.
N#Cc1cc(C(=O)c2ccccc2O)cn(-c2nccs2)c1=O,39,239,.,44,.,42,52,61,.
COc1ccccc1CNC(=O)Nc1nc(C(N)CCc2ccccc2)cs1 (configuration not stated),/,/,.,/,/,/,/,/,/
O=C(N/N=C/c1c(O)ccc2ccccc12)c1cccnc1,63,.,43,64,.,99,98,64,76
CN(C)c1ccc(/C=C/C(=O)c2cccc(Br)c2)cc1,107,278,.,99,.,97,94,110,26
COc1ccccc1OCc1nn[nH]n1,.,.,.,.,.,/,/,/,/
CCN1CCN(Cc2c(O)ccc3c2O/C(=C\C=C\c2ccccc2OC)C3=O)CC1,32,74,47,53,.,64,68,55,.
C#CCOCCOCCOCCNc1nc(N2CCN(C(=O)Cn3cc(CCCCN)nn3)CC2)nc(N2CCN(C(=O)Cn3cc(CC(C)O)nn3)CC2)n1 (configuration not stated),.,.,.,.,.,/,/,/,/
COc1cc(/C=C(\NC(C)=O)C(=O)NC(C)(C)C)ccc1OC(C)=O,.,.,.,.,.,/,/,/,/
COc1ccc(OC)c(/C=C2\SC(=S)N(C(C(=O)O)c3ccccc3)C2=O)c1 (configuration not stated),.,.,.,65,.,61,72,/,/
